Assay outcomes deposited in PubChem by Johns Hopkins Ion Channel Center.
The list is not random: actives were taken first. Their share in the collection is about 1.6%.
KCNQ2 inh: KCNQ2 (rat) channel inhibition; O88943; B-score at 10 µM; actives 1.1% (n = 310,000); CHO-K1 KCNQ2, FluxOR thallium flux, 20 min; stronger effect = lower value;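 active means fluorescence ratio B-score at most minus 3 library SDs, with starting brightness B-score within 2 library SDs, cut at about -5.5 in these data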
Target sequence (O88943 whole entry, looked up): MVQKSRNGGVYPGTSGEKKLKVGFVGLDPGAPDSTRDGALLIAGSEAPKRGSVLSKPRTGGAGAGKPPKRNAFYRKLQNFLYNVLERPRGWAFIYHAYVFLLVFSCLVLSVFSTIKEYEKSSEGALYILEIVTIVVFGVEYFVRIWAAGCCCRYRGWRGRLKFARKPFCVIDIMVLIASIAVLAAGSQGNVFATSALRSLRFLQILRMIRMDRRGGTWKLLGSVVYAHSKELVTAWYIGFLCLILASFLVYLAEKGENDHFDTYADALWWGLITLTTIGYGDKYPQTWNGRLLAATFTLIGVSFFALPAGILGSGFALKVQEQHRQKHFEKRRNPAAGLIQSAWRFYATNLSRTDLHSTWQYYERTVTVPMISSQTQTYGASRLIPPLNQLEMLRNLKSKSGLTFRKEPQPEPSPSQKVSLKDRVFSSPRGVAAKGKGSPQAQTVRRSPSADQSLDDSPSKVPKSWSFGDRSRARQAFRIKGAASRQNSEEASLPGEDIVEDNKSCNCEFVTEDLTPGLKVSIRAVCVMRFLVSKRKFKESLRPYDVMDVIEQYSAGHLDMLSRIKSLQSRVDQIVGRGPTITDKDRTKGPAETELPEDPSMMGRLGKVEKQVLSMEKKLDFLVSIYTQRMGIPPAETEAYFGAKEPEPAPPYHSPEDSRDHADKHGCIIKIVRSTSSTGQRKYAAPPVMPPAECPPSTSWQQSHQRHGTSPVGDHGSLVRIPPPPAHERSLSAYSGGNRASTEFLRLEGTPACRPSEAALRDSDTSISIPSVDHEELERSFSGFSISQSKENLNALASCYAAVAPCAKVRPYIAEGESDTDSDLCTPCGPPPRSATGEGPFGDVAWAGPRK
KCNQ2 pot: potentiators of rat KCNQ2 potassium channel; CHO-K1 KCNQ2, FluxOR thallium flux fluorescence; stronger effect = higher value; B-score at 10 µM; actives 0.54% (n = 310,000); O88943; AID 2239;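 active means fluorescence ratio B-score at least 3 SD of library B-scores, with initial fluorescence B-score within 3 of them, cut at about 5.3 in these data; same plate scores as AID 2156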;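 further: B-score of peak minus minimum over baseline fluorescence ratio after K+ and Tl+ stimulus; positive B-score means potentiation of KCNQ2 with more thallium influx and brighter signal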
The depositor's hits bear a star; i = inactive; . = not tested or not shown.

SMILES | KCNQ2 inh | KCNQ2 pot
COc1ccccc1N(C(=O)c1ccco1)C(C(=O)NC1CCCC1)c1ccncc1 (stereo not given) | i | 0.51
O=C(Nc1ccccc1Cl)c1ccccc1Cl | i | .
COc1cccc2c1cc1c(=O)n(CC(=O)N3CCCCCC3)nc(C)n12 | -5.7* | -5.7
Cc1ccc(CC(=O)NC(C)CCc2ccccc2)cc1 (stereo not given) | i | .
CC1CCCN(C(=O)C(Cc2ccccc2)n2cccc2)C1 (stereo not given) | -6.5* | -6.5
CCC(c1nnnn1C(C)(C)C)N(Cc1cccs1)Cc1cc2cc(C)c(C)cc2n2nnnc12 (stereo not given) | -5.9* | -5.9
CC(C)c1ccc(CNC(=O)C2CCCN2S(=O)(=O)c2ccccc2)cc1 (stereo not given) | i | 2
COc1ccccc1N1CCN(/N=C/c2cc(OC)c(OC)c(OC)c2)CC1 | i | .
Cc1ccc(NC(=O)c2ccc3c(c2)N(CC(=O)N2CCCCC2)C(=O)C(C)(C)O3)cc1 | -7.9* | -7.9
CCOC(=O)c1cc2c(ccc3nc(C)c(C)c32)[nH]c1C | i | 0.83
COc1ccccc1NC(=O)CN1CCN(c2ccccc2OC)CC1 | i | 1.5
Cn1c(N2CCN(C(c3ccccc3)c3ccccc3)CC2)nc2ccccc21 | -12* | -12
O=C1CC(/C=C/c2ccncc2)=Nc2ccccc2N1 | i | .
CC(CNC(=O)CCC(=O)N1CCOc2ccc(Cl)cc21)c1ccccc1 (stereo not given) | i | .
CC(C)N1CCN(Cc2ccc(OC3CCCC3)cc2)CC1CCO (stereo not given) | i | .
COc1ccccc1NC(=O)COc1ccc2ccccc2c1 | i | .
O=C(C1=C[C@@H](c2ccc(Br)cc2)C[C@@H](OCc2ccc(CO)cc2)O1)N1CCN(Cc2ccc3c(c2)OCO3)CC1 | -6.3* | -6.3
CSc1ccc(-c2sc(Nc3cccc4ccccc34)n[n+]2-c2ccccc2)cc1 | -5.6* | -5.6
Cc1ccc(C(C)NC(=O)C2CCCO2)cc1C (stereo not given) | i | 0.75
O=C(c1cnn2c(C(F)(F)F)cc(-c3ccc(F)cc3)nc12)N1CCc2ccccc2C1 | -6.3* | -6.3
COc1ccc(CN(C)C(=O)c2ccc(COc3ccccc3)cc2)c(OC)c1 | i | .
CC(C)Cc1csc(NC(=O)C(C)C)c1C(=O)O | i | 1
O=S(=O)(NCCc1ccccn1)c1ccc(OC(F)(F)F)cc1 | i | .
N#CCCN(Cc1cccnc1)C(=S)NC(=O)C1CC1 | i | .
CCOc1ccc(S(=O)(=O)N2CCN(C(=O)C3CCC3)CC2)cc1 | i | 0.02
SMILES | KCNQ2 inh | KCNQ2 pot
COc1ccc(OC)c(CCNC(=O)CC2(CC3=NS(=O)(=O)c4ccccc4N3)CCCC2)c1 | i | .
COc1ccc(OC)c(C(=O)c2ccc(C(=O)Nc3ccc(NC(C)=O)cc3)cc2)c1 | i | .
CCN1CCN(C(=O)C2CCCN(S(=O)(=O)c3cccc4nsnc34)C2)CC1 (stereo not given) | i | 0.12
c1ccc(-c2c(-c3ccccc3)n(Cc3ccco3)c3ncnc(NCCCn4ccnc4)c23)cc1 | -11* | -11
COc1ccc(C(CCNCc2ccc(F)cc2)c2ccc(F)cc2)cc1 (stereo not given) | -7.2* | -7.2
CCOc1ccc2[nH]c(=O)c(C(c3nnnn3Cc3ccco3)N3CCCC(C)C3)cc2c1 (stereo not given) | -6.5* | -6.5
Cc1cc2ncn(-c3ncnc4sc5c(c34)CCC(C)C5)c2cc1C (stereo not given) | -5.9* | -5.9
Cc1ccccc1NC(=O)c1c(C)nc(SCC(=O)OCc2ccccc2)c(C#N)c1-c1ccc(F)cc1 | -7* | -7
Cc1cccc(S(=O)(=O)NCCc2ccccc2)c1 | i | .
C=CCNC(=O)C(=O)N/N=C/c1ccco1 | i | 0.87
Cc1nc(NC(=O)C23CC4CC(CC(C4)C2)C3)sc1Cc1ccc2c(c1)OCO2 | i | 21*
Cc1cccc(-c2cc(C(=O)NCc3ccccn3)c3ccccc3n2)c1 | i | .
COc1ccc(Cl)cc1N(CC(=O)N1CCCC1)S(C)(=O)=O | i | 0.68
COc1ccc(/C=C2\SC(=S)N(N3CCOCC3)C2=O)c(OC)c1 | i | .
O=C(Nc1ccc(Cl)cc1)Nc1ccc(N2CCOCC2)cc1 | i | .
O=S(=O)(Nc1nc2c(s1)CCCC2)c1ccc2ccccc2c1 | i | 0.15
O=C(Cc1ccc([N+](=O)[O-])cc1)N/N=C/c1cccs1 | i | 1.1
Cn1c(=O)c(S(=O)C2CCCCC2)c(O)c2ccccc21 (stereo not given) | i | 0.42
CCCOc1ccc(-c2nc(N3CCN(C)CC3)c3ccccc3n2)cc1 | -6.7* | -6.7
COc1ccc2nc(NC(=O)C3CC(=O)N(c4ccccc4)C3)sc2c1 (stereo not given) | i | .
Cc1nn(-c2ccccc2)c(Cl)c1/C=C1\SC(=S)N(CCCCCC(=O)O)C1=O | i | 1.5
Oc1ccc(N=Nc2cccc(Cl)c2)cc1C=Nc1ccc(N2CCOCC2)cc1 | i | 1.4
